Potency and affinity values are given separately. Active and inactive are the calls of the source.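 The calls were made as follows: active = compounds lowering cell ATP signal with a fitted half-effect dose at most twice the top valid dose; inconclusive = flat curve with 30 to 70% signal loss, or bad fit; inactive = wrong direction, flat within 30%, or weaker than limit.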
Test: viability loss in HEK293 kidney cells – cell-based, cherry-picks, set 5, cytotoxicity control, dose response (AID 1053117);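 also: more negative means greater loss of ATP signal and more cytotoxicity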
Conditions: HEK293T viability, CellTiter-Glo ATP luminescence, 72 h; series mostly up to 26 µM; activity change, negative = cytotoxicity: at the top concentration

Which “activity change, negative = cytotoxicity” value does the source give for CC(C)(C)c1cc(Cl)c(O)c(NC(=S)NC(=O)c2cccnc2)c1 here?
Its value is -26.8% (inactive).

Which “activity change, negative = cytotoxicity” value does the source give for CSc1ccccc1C(=O)C1CCCN(C(=O)CCc2cccnc2)C1 (centres undefined) here?
The value was -14.4% (inactive).

Which “activity change, negative = cytotoxicity” value does the source give for CN1c2ccc(-c3ccccc3)cc2[C@H]2[C@H](CCN2C(=O)CN2CCOCC2)[C@H]1CO here?
The value was 0.716% [at 23.5 µM] (inactive).

For C[C@@H]1CN([C@@H](C)CO)C(=O)c2cc(-c3ccncc3)cnc2O[C@@H]1CN(C)C(=O)Cc1cccnc1, which “activity change, negative = cytotoxicity” value is on record?
Its value is 4.14% (inactive).

With C[C@H](O)C#Cc1ccc2c(c1)O[C@H](CN(C)C)[C@@H](C)CN([C@@H](C)CO)S2(=O)=O as the compound, how does the “activity change, negative = cytotoxicity” value read?
The value was -12.8% (inactive).

For Cc1ccc(S(=O)(=O)N2CC[C@@H]3[C@H]2c2cc(-c4cccc(C(=O)N(C)C)c4)ccc2N[C@@H]3CO)cc1, which “activity change, negative = cytotoxicity” value is on record?
The value was -11.6% [at 23.5 µM] (inactive).

For CO[C@@H]1CN(C)C(=O)c2cc(NC(=O)Nc3ccc(Cl)c(Cl)c3)ccc2OC[C@H](C)NC[C@@H]1C, which “activity change, negative = cytotoxicity” value is on record?
The value was -12.4% (inactive).

For C[C@H](O)C#Cc1ccc2c(c1)O[C@H](CN(C)C)[C@H](C)CN([C@H](C)CO)S2(=O)=O, which “activity change, negative = cytotoxicity” value is on record?
The value was -8.51% (inactive).

Which “activity change, negative = cytotoxicity” value does the source give for N#C[C@H]1[C@H](c2ccccc2C2=CCCCC2)[C@H](CO)N1S(=O)(=O)c1ccccc1 here?
Its value is -6.85% (inactive).

With Cc1cc(C)n2ncc(C(=O)NCc3ccc(Cl)cc3)c2n1 as the compound, how does the “activity change, negative = cytotoxicity” value read?
Its value is -17% (inactive).

Which “activity change, negative = cytotoxicity” value does the source give for CC(C)C(=O)Nc1ccc2c(c1)C(=O)N(C)[C@@H]1CC[C@H](CC(=O)O)O[C@@H]1CO2 here?
The value was -14.7% [at 23.5 µM] (inactive).

With COc1ccc(Cl)cc1NC(=O)CSc1nc(Nc2ccccc2)nc(N2CCOCC2)n1 as the compound, how does the “activity change, negative = cytotoxicity” value read?
Its value is -15.5% (inactive).

For S=C(NCC1CCCO1)Nc1ccc(Cl)cc1Cl (centres undefined), which “activity change, negative = cytotoxicity” value is on record?
The value was -16.4% (inactive).

Which “activity change, negative = cytotoxicity” value does the source give for Cc1cccc(NC(=O)Nc2ccc(S(=O)(=O)Nc3onc(C)c3C)cc2)c1 here?
Its value is -17.1% (inactive).
